Test [1] has as its target Protein kinase C gamma type (Homo sapiens) (UniProt P05129). Conditions: at 1 µM.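 Note: each value is an averaged percent inhibition of the enzyme.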
The target of test [2] is T1, Protein kinase C iota type (Homo sapiens) (UniProt P41743).
T1 sequence (whole entry): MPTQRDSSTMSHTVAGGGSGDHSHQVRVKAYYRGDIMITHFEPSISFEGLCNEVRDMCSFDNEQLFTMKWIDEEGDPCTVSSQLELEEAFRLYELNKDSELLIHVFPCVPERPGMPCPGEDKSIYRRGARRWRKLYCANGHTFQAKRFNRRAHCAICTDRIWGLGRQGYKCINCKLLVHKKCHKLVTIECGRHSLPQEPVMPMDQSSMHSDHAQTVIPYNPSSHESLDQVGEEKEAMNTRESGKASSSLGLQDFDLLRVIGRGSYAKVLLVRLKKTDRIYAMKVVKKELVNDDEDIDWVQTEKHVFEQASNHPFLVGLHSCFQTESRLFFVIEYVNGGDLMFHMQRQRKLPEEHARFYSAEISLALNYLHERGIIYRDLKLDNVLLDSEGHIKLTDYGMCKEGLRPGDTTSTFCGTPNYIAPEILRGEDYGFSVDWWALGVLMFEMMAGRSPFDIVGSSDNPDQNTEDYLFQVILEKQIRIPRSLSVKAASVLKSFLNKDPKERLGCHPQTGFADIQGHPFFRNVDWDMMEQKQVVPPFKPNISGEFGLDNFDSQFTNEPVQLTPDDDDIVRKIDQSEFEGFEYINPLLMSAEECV
Conditions: at 0.1 µM.

Test [3] addresses T1, Protein kinase C iota type (Homo sapiens). The conditions noted are these: at 1 µM.
Test [4] concerns the target Protein kinase C theta type (Homo sapiens) (UniProt Q04759). The conditions noted are these: at 0.1 µM.
Test [5] has the same target. Conditions: at 1 µM.
The target of test [6] is Protein kinase C beta type (Homo sapiens) (UniProt P05771). The conditions noted are these: at 0.1 µM.
Protein kinase C beta type (Homo sapiens), sequence (P05771 2-671 limits assumed): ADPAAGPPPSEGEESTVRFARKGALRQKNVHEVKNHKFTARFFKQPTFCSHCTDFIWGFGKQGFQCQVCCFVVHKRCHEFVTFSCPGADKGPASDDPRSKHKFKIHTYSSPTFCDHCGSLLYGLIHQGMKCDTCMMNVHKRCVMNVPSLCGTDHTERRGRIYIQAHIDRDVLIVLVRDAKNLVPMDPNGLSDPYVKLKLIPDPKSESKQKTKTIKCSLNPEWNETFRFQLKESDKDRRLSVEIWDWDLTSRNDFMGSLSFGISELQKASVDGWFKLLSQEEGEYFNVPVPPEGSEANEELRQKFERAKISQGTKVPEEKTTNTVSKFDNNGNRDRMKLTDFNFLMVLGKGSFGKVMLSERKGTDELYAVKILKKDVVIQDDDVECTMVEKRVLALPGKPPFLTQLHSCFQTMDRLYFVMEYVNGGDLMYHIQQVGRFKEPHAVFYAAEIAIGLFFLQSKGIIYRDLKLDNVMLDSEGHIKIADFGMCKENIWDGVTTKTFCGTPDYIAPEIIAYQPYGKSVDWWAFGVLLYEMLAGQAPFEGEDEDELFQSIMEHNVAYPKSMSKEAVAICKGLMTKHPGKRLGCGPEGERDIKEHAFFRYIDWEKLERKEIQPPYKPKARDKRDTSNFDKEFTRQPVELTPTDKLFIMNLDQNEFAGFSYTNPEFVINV
Test [7] shares this target. The conditions noted are these: at 1 µM.
For test [8], the target named is T2, Serine/threonine-protein kinase D1 (Homo sapiens) (UniProt Q15139).
T2 sequence (whole entry): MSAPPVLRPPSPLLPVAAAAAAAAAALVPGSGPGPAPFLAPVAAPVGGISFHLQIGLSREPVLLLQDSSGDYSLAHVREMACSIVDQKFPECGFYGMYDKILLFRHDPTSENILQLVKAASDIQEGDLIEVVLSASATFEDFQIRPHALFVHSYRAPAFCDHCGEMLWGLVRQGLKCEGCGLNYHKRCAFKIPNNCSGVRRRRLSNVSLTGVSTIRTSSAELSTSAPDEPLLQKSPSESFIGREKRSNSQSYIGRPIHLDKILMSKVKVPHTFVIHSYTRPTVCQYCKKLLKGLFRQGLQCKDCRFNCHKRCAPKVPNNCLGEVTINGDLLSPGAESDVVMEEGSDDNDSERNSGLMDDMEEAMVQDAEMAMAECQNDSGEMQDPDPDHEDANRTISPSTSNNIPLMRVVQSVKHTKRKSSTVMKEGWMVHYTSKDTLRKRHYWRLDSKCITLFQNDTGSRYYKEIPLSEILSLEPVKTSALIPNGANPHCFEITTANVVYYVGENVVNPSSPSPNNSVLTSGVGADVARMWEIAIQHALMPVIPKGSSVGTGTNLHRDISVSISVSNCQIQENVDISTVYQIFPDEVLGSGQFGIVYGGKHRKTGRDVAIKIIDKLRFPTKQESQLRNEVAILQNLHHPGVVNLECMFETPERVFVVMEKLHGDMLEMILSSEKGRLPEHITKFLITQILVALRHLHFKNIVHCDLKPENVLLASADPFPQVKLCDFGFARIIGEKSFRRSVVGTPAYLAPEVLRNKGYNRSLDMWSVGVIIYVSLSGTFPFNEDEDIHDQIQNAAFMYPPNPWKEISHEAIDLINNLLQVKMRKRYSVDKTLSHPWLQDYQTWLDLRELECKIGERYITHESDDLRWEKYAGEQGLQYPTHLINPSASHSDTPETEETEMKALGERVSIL
Conditions: at 0.1 µM.

Test [9] addresses T2, Serine/threonine-protein kinase D1 (Homo sapiens). The conditions noted are these: at 1 µM.
Test [10] has as its target T3, Serine/threonine-protein kinase D2 (Homo sapiens) (UniProt Q9BZL6).
T3 sequence (whole entry): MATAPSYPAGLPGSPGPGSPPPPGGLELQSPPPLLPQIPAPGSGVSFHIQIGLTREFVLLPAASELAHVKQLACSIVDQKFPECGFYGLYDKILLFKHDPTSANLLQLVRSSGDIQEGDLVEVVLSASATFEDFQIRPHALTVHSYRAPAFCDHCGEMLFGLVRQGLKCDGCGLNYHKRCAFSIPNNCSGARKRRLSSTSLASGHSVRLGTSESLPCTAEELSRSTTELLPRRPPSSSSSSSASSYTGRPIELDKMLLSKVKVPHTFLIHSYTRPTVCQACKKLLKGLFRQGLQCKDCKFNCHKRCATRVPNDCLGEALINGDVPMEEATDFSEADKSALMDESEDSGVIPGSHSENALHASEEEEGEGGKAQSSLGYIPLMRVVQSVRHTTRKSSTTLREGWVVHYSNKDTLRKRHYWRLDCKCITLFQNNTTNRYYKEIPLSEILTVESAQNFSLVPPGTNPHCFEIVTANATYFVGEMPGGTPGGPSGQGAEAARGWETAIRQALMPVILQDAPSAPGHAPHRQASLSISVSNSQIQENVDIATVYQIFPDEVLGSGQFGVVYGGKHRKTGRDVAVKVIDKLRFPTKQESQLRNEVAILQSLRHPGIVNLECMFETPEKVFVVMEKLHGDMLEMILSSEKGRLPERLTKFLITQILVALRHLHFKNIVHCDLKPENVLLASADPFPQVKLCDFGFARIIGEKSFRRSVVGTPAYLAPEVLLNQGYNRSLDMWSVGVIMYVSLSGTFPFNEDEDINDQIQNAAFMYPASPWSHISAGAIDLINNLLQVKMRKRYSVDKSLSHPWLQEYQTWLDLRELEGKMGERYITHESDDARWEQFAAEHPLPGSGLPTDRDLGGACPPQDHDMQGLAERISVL
The conditions noted are these: at 0.1 µM.

Test [11] deals with T3, Serine/threonine-protein kinase D2 (Homo sapiens). The conditions noted are these: at 1 µM.
The target of test [12] is T4, Serine/threonine-protein kinase D3 (Homo sapiens) (UniProt O94806).
T4 sequence (whole entry): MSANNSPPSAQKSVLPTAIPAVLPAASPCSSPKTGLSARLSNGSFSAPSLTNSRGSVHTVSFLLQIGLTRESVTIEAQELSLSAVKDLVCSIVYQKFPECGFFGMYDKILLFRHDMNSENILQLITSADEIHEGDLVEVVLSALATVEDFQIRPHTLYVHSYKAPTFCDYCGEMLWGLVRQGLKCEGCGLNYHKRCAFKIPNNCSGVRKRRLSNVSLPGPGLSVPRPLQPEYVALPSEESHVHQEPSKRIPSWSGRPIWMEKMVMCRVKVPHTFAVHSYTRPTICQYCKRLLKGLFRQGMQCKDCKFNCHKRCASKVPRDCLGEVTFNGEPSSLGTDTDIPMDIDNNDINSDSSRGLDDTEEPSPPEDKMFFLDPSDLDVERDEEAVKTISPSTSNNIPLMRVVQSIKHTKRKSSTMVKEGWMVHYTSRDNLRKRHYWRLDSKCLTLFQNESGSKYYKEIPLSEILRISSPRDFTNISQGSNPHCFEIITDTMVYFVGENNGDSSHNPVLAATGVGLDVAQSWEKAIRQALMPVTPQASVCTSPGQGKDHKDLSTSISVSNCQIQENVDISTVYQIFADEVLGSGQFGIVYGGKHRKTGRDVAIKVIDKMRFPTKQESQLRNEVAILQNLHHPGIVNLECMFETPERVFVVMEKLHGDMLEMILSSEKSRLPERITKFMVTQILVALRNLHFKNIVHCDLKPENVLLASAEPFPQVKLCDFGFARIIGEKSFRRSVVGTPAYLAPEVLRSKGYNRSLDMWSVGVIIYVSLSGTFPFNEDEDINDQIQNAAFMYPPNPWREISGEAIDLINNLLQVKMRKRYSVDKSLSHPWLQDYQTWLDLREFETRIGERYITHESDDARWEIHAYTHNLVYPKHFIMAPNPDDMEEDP
Conditions: at 0.1 µM.

The target of test [13] is T4, Serine/threonine-protein kinase D3 (Homo sapiens). The conditions noted are these: at 1 µM.
The target of test [14] is T5, cGMP-dependent protein kinase 1 (Homo sapiens) (UniProt Q13976).
T5 sequence (whole entry): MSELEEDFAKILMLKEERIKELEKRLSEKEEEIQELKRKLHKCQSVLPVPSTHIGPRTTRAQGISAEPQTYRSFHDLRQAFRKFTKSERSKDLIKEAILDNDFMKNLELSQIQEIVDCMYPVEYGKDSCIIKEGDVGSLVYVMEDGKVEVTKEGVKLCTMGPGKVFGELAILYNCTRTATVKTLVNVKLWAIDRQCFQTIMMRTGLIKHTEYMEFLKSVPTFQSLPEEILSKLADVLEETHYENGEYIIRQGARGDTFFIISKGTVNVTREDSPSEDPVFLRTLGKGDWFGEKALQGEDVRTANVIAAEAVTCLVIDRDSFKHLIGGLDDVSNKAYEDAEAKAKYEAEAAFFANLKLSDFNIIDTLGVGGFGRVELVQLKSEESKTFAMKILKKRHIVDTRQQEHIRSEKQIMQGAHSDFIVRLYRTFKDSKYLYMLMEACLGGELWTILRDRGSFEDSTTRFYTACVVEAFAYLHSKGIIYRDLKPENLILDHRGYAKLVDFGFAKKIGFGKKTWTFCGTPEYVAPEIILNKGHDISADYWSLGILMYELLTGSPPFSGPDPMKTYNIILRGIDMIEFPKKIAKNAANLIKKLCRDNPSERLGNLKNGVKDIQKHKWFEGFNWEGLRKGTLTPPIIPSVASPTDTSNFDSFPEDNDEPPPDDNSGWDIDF
The conditions noted are these: at 0.1 µM.

Test [15] has as its target T5, cGMP-dependent protein kinase 1 (Homo sapiens). Conditions: at 1 µM.
For test [16], the target named is T6, cGMP-dependent protein kinase 2 (Homo sapiens) (UniProt Q13237).
T6 sequence (whole entry): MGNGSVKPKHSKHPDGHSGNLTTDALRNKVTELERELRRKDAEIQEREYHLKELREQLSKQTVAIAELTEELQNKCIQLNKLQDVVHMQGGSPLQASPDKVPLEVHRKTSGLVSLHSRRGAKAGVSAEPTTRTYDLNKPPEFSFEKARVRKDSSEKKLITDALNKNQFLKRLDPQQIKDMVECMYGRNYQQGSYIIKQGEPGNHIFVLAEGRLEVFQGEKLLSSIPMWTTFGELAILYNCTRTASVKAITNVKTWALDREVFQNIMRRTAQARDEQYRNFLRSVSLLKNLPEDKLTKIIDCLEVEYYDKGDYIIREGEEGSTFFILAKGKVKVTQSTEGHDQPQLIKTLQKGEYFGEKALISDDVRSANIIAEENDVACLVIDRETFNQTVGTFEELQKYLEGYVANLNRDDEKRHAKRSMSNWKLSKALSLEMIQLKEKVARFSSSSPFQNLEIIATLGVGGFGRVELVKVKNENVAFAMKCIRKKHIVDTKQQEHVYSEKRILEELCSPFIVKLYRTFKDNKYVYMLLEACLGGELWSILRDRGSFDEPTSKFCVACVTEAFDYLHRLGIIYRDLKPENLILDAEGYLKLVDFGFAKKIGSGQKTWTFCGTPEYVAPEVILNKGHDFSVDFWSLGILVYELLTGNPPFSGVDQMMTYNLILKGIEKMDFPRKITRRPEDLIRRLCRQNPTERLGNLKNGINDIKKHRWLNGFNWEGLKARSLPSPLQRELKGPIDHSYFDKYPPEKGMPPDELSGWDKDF
The conditions noted are these: at 0.1 µM.

In test [17] the target is T6, cGMP-dependent protein kinase 2 (Homo sapiens). The conditions noted are these: at 1 µM.
Test [18] addresses T7, cAMP-dependent protein kinase catalytic subunit PRKX (Homo sapiens) (UniProt P51817).
T7 sequence (whole entry): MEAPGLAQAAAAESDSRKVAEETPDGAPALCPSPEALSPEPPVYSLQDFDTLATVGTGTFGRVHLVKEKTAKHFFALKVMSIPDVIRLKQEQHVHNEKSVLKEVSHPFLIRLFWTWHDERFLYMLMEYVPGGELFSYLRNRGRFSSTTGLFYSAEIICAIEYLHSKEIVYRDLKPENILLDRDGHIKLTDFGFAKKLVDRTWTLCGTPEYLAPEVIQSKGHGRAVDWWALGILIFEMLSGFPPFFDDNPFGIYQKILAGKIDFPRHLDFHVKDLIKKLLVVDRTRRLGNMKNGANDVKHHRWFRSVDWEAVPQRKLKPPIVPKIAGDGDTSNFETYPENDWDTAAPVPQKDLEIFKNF
The conditions noted are these: at 0.1 µM.

Test [19] addresses T7, cAMP-dependent protein kinase catalytic subunit PRKX (Homo sapiens). The conditions noted are these: at 1 µM.
The target in test [20] is Rho-associated protein kinase 1 (Homo sapiens) (UniProt Q13464). The conditions noted are these: at 0.1 µM.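 Note: values are mean percent inhibition of ROCK1.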
Rho-associated protein kinase 1 (Homo sapiens), sequence (Q13464 2-1354 limits assumed): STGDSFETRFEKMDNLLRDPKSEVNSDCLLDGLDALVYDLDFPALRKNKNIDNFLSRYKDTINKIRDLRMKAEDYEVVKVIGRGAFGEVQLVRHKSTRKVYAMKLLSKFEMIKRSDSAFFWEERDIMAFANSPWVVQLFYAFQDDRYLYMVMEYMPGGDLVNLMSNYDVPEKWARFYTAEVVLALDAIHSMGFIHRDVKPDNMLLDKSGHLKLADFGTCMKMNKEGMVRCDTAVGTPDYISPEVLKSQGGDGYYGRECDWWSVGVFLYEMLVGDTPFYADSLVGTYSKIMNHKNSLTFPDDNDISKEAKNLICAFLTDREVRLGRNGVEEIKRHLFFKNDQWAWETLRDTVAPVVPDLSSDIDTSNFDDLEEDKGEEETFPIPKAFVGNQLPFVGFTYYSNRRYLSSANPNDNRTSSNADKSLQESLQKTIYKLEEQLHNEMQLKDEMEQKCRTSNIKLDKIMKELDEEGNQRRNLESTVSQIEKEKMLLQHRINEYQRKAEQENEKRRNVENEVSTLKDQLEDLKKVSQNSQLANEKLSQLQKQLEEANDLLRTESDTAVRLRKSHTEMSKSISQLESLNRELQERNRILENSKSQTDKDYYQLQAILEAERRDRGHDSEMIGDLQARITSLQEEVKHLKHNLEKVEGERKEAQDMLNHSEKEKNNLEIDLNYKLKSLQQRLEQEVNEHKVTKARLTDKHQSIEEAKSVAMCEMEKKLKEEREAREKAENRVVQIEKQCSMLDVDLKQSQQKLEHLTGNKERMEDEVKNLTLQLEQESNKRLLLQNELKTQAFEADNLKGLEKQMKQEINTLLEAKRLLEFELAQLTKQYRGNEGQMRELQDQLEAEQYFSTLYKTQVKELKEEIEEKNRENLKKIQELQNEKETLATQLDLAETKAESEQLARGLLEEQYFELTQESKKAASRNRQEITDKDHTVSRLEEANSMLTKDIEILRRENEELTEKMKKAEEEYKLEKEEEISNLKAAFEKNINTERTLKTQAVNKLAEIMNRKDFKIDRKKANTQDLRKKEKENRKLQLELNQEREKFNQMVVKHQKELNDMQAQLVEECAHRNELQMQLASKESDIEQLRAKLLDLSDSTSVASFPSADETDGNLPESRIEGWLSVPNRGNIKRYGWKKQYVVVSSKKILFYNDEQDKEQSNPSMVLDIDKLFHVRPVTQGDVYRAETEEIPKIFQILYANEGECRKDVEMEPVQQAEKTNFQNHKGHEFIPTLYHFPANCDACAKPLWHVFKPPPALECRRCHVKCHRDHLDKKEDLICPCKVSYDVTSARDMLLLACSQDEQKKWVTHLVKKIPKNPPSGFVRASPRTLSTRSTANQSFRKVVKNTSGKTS

Protein kinase C theta type (Homo sapiens), sequence (Q04759 whole entry, looked up): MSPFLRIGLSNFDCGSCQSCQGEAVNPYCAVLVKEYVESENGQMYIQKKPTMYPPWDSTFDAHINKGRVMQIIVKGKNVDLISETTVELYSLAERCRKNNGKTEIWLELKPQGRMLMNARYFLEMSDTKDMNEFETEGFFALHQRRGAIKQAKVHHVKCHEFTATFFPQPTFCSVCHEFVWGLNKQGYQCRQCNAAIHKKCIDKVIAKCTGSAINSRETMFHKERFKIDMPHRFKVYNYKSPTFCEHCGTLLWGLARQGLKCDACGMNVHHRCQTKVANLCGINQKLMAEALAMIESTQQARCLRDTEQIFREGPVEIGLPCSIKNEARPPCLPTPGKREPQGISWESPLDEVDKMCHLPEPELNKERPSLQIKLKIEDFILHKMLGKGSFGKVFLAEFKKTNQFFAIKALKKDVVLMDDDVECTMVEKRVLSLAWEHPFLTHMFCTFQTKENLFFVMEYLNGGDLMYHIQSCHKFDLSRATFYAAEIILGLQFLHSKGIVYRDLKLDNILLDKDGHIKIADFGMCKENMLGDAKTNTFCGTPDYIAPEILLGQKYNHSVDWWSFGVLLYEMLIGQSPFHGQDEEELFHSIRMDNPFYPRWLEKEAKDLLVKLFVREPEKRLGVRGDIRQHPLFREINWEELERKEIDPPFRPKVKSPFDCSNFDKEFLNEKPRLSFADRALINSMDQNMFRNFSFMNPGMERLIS

`Fc1ccc(-c2c(-c3ccncc3)nc3n2CCS3)cc1`: the inhibition (in general, the drop in the measured response relative to a control, in per cent) worked out at 4.08% in [1]; 1.39% in test [2]; 1.01% in test [3]; 1.55% in [4]; 4.99% in test [5]; 1.11% in [6]. Further, the inhibition in test [7] is 3.63%; in [8] it was -0.81%; in test [9] it was 2.14%; in test [10], -0.29%; in [11], 0.4%; in [12], 0.15%. For the same compound, the inhibition was determined as 1.02% in test [13]; 4.15% in [14]; 8.03% in [15]; 2.62% in [16]; 7.38% in [17]; 6.08% in test [18]. Also, the inhibition in [19] came out at 14.6%; in [20], 8.73%.

As to `NC(=O)c1cc(-c2ccncc2)cc(-c2ccccc2)c1N`, the inhibition in test [1] came to 4.29%; in test [2] it was 2.83%; in test [3], 4.85%; in [4], 2.27%; in test [5] it was 4.49%; in [6], 1.9%. For the same compound, the inhibition in test [7] was determined as 2.02%; in test [8], 4.07%; in test [9], 6.39%; in [10] it was 5.01%; in test [11] it was 5.63%; in test [12], 5.86%. Moreover, the inhibition in test [13] worked out at 6.16%; in test [14], 3.61%; in test [15], 8.21%; in test [16], 2.71%; in test [17], 5.42%; in test [18] it was 1.92%. Besides, the inhibition in [19] worked out at 2.61%; in test [20], 1.71%.

The record behind these values is ChEMBL document CHEMBL1961873, “Compounds: GSK PKIS; Assays: Nanosyn kinase panel” (2012).
